Results on 37 compounds are retold here after article PMC5540273 (PLoS ONE, 2017).

The structures appear in SMILES notation.
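Further: KINOMEscan kinase panel screen.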

The subject of this test is MTOR. To be noted: concentration: 1 μM, replicates: in singlicate; n = 1.
As to `O=C(O)C(F)(F)F.O=C(O)C(F)(F)F.O=c1[nH]ccc2nc(N[C@@H]3CCCNC3)nc(Nc3ccc(S(=O)(=O)N4CCOCC4)cc3)c12` [GSK2177277], the “%Inh” value came to 9%.
The figure for `COc1cc(Nc2nccc(N3CCC(NC(=O)c4cc5ccccc5s4)C3)n2)cc(OC)c1OC` (stereo not shown) [GSK1379760] is 34%.
The figure for `CN1CCN(Cc2cccc(-c3ccc4c(Nc5ccc(Oc6ccccc6)cc5)ccnc4c3)c2)CC1` [GW578342] is 15%; for `Fc1ccc(-c2ncn(C3CCNCC3)c2-c2ccnc(Oc3ccc(-c4ccccc4)cc3)n2)cc1` [SB-245391] it is 0%.
The figure for `Cc1ccc(S(=O)(=O)Nc2ccc(Nc3nccc(Nc4cccc5[nH]ncc45)n3)cc2)cc1` [GSK581271] is 5%; for `COC(=O)Nc1nc2ccc(Oc3ccc(NC(=O)Nc4cc(C(F)(F)F)ccc4F)cc3)cc2n1C.Cl` [GW692089] it is 28%.
Take `O=C(Nc1n[nH]c2nc(-c3ccc(O)cc3)ccc12)C1CC1` [SB-710363]: the “%Inh” value came to 0%.
The figure for `CNC(=O)c1ccccc1Nc1nc(Nc2ccc(N3CCOCC3)cc2)ncc1Cl.Cl` [GSK1576028] is 8%.
For the compound `Cl.NC(=O)c1cccc(Nc2nccc(Nc3ccc(Oc4c(Cl)cccc4Cl)c(Cl)c3)n2)c1` [GW659009], the “%Inh” value is on record as 0%.
In the case of `COc1cc(Nc2nccc(-c3c(-c4cccc(NC(=O)c5c(F)cccc5F)c4)nn4ccccc34)n2)cc(OC)c1OC` [GSK323521] it was 33%; in that of `Cn1cc(-c2ccc3c(c2)CCN3C(=O)Cc2cccc(F)c2)c2c(N)ncnc21` [GSK2603358], 16%; in that of `Cc1cccc(Nc2nc(N[C@H]3CCNC3)ncc2C(N)=O)c1.Cl` [GSK2197149], 0%.
In the case of `c1ccc(-c2n[nH]cc2Nc2ccnc3ccccc23)nc1` [GW694077] it was 11%.
For `CN(C)Cc1ccc(-c2ccc3c(Nc4ccc(Oc5ccccn5)cc4)ccnc3c2)o1` [GW567148], the “%Inh” value came out at 8%.
The figure for `CCS(=O)(=O)c1ccc(OC)c(Nc2nccc(-c3c(-c4cccc(NC(=O)c5c(F)cccc5F)c4)nn4ncccc34)n2)c1` [GSK326180] is 15%; for `COc1cccc(C2=C(Nc3ccc(Cl)c(C(=O)O)c3)C(=O)NC2=O)c1` [SB-390769] it is 18%; for `COc1cccc(NC(=O)NC2CCN(c3ccnc(Nc4cc(OC)c(OC)c(OC)c4)n3)C2)c1` (stereo not shown) [GSK1379763] it is 7%.
As for `Cc1ccc(C)c(NC(=O)NC2CCN(c3ccnc(Nc4ccc(F)cc4)n3)C2)c1` (stereo not shown) [GSK1379720], the “%Inh” value was 15%.
The figure for `Cc1ccc(F)c(C(=O)Nc2cccc(-c3nn4ccccc4c3-c3ccnc(Nc4cccc(F)c4)n3)c2)c1F` [GSK361061] is 13%; for `Cc1occc1-c1ncc(OC[C@@H](N)Cc2c[nH]c3ccccc23)cc1-c1ccc2[nH]nc(C)c2c1.O=C(O)C(F)(F)F` [GSK682037] it is 7%.
On to `COc1ccc(Nc2nccc(N3CCC(NC(=O)Nc4cccc(OC)c4)C3)n2)cc1` (stereo not shown) [GSK1379742], for which the “%Inh” value is reported as 10%.
In the case of `CC(=O)N1CCN(c2ccc(Nc3nccc(-c4sc(C(C)C)nc4-c4cccc(NS(=O)(=O)c5cccc(Cl)c5)c4)n3)cn2)CC1` [GSK1660437] it was 3%.
The figure for `Nc1ncnc2c1nc(-c1ccccc1)n2-c1ccccc1` [SKF-97293] is 8%.
The figure for `O=C(NC1CCN(c2ccnc(Nc3ccc(F)cc3)n2)C1)c1cc2ccccc2s1` (stereo not shown) [GSK1379716] is 25%; for `COc1cccc(C(=O)Nc2cccc(Oc3ccc4nc(NC(=O)C5CC5)cn4n3)c2)c1` it is 0%; for `Cl.Cl.NCC(C(=O)Nc1cc(Br)c(-c2ccnc3[nH]ccc23)s1)c1ccccc1` (stereo not shown) [GSK1269851] it is 26%.
As to `Cn1cc(-c2ccc3c(c2)CCN3C(=O)Cc2cccc(Cl)c2)c2c(N)ncnc21` [GSK2606590], the “%Inh” value is reported as 0%.
As to `COc1cc(Nc2ncc3c(C)nc(-c4cc5ccccc5[nH]4)n3n2)cc(OC)c1OC` [GW869516], the “%Inh” value came out at 14%.
The figure for `O=C(Nc1cccc(-c2nn3ccccc3c2-c2ccnc(Nc3cccc(F)c3)n2)c1)c1c(F)ccc(F)c1Cl` [GSK357952] is 0%; for `C[C@@H](Oc1cc(-n2cnc3cc(-c4ccnc(NCCS(C)(=O)=O)c4)ccc32)sc1C(N)=O)c1ccccc1Cl` [GSK907232] it is 2%.
With `COc1cccc(-c2ccc3c(NC(=O)C4CC4)n[nH]c3n2)c1` [SB-710903], the “%Inh” value is listed as 20%.
Take `Cc1ccc(C(=O)N2CC[C@@H](O)C2)cc1-n1c(C)cc(OCc2ccc(F)cc2F)c(Br)c1=O`: the “%Inh” value stood at 45%.
In the case of `Cl.c1ccc(-c2ccc3c(Nc4ccc5[nH]ccc5c4)ccnc3c2)nc1` [GW440138] it was 4%; in that of `CCc1ccc(-c2ccc3c(c2)-c2c(cnn2C)S(=O)(=O)N3C)cc1`, 0%.
In the case of `COc1ccc(Nc2nccc(NCCNC(=O)c3cc4ccccc4s3)n2)cc1` [GSK1379896] it was 0%; in that of `Nc1ncc(-c2ccc3nccc(-c4ccncc4)c3c2)cc1S(=O)(=O)N1CCOCC1` [GSK1627798], 99.3%.
The figure for `O=C(Nc1n[nH]c2cc(-c3ccoc3)ccc12)C1CC1` [SB-738481] is 0%.
